# Experimental data: PubChem BioAssay (NCATS)
# Values joined by “and” are separate entries in the source; they are usually repeats but may differ in a detail not shown here. Equal entries are not always repeated. Inconclusive results are not listed. A call without a number means that no potency is given here. The source holds several records for some structures; these can differ, active in one and inactive in another. Active and inactive are the calls of the source. Unless noted, calls follow the shape of the dose curve; as a rule, active = well fitted curve in the direction sought with a large enough effect; inconclusive = small, poorly fitted or top-dose-only effect, or another doubt; inactive = no such curve, though single readings can be large; an effect the other way counts as inactive or inconclusive.
# Key:
# [1] = target: Cytochrome P450 2D6 (Homo sapiens) (UniProt P10635); test: Cytochrome P450 family 2 subfamily D member 6 (CYP2D6) small molecule antagonists: luciferase biochemical (cell-free) qHTS assay (AID 1645840; active = well fitted curve in the direction sought with a large enough effect in the repeat runs; an effect the other way counts as inactive or inconclusive; also: nearly all actives have a fitted effect of over 55% in size; also: potency is read from the fitted curve at half-maximal effect)
# Cytochrome P450 2D6 (Homo sapiens), sequence (P10635 whole entry, looked up): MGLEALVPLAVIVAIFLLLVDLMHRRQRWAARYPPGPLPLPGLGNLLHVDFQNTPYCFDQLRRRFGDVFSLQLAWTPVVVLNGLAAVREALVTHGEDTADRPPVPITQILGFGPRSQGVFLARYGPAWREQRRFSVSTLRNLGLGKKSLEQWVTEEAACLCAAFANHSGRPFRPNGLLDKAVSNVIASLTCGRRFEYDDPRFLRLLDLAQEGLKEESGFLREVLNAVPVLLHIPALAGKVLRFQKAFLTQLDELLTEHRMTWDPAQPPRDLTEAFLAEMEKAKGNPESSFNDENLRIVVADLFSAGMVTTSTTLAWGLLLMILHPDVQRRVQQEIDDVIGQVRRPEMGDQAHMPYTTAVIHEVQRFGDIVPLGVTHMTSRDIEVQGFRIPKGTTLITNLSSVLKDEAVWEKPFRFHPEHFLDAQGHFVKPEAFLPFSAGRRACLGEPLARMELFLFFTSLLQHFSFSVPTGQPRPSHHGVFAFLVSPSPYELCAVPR
# Procedure, shortened: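 P450-Glo CYP2D6 system: proluciferin substrate converted by enzyme to luciferin, read by luminescence proportional to activity. Enzyme-substrate mix with compound 10 min at room temperature, then NADPH regeneration 1 h before detection reagent.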
# [2] = target: Cytochrome P450 2C9 (Homo sapiens) (UniProt P11712); test: Cytochrome P450 family 2 subfamily C member 9 (CYP2C9) small molecule antagonists: luciferase biochemical (cell-free) qHTS assay (AID 1645842; active = well fitted curve in the direction sought with a large enough effect in the repeat runs; an effect the other way counts as inactive or inconclusive; also: nearly all actives have a fitted effect of over 55% in size; also: potency is read from the fitted curve at half-maximal effect)
# Cytochrome P450 2C9 (Homo sapiens), sequence (P11712 whole entry, looked up): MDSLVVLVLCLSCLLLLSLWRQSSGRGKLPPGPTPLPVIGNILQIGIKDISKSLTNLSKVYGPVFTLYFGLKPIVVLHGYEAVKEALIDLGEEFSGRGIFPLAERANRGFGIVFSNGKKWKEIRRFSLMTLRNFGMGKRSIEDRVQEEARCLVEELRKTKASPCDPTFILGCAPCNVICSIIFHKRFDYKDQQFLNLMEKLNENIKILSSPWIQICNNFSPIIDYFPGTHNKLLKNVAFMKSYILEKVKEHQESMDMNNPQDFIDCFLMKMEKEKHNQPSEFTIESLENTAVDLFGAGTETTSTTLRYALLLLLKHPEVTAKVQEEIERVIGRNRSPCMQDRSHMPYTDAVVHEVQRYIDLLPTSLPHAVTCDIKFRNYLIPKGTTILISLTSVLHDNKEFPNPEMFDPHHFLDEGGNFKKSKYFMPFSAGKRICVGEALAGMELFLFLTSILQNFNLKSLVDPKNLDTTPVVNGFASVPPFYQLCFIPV
# Procedure, shortened: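 P450-Glo CYP2C9 system: proluciferin substrate with enzyme in mix containing 0.4% BSA, 10 min at room temperature, then NADPH regeneration solution added and incubated 1 h at 37C. Detection reagent stopped reaction; luminescence read after 20 min as RLU.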
# [3] = Primary qHTS for inhibitors of nuclear receptor binding SET domain protein 2 (NSD2) in an isogenic RCH-ACV NSD2 p.E1099K mutant (9B) (AID 1645876); also: nearly all actives have a fitted effect of over 70% in size; also: potency is read from the fitted curve at half-maximal effect
# [4] = Primary qHTS for inhibitors of nuclear receptor binding SET domain protein 2 (NSD2) in an RCH-ACV wild type WT cells (2C) (AID 1645877); also: nearly all actives have a fitted effect of over 70% in size; also: potency is read from the fitted curve at half-maximal effect
# Papain (Carica papaya) = Papain (Carica papaya) (UniProt P00784); test: Primary qHTS assay for inhibitors of the protease papain (AID 1645873);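 also: papain turnover of Z-FR-AMC read as the AMC fluorescence gain over 10 min; series mostly up to about 50 µM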
# Papain (Carica papaya), sequence (P00784 whole entry, looked up): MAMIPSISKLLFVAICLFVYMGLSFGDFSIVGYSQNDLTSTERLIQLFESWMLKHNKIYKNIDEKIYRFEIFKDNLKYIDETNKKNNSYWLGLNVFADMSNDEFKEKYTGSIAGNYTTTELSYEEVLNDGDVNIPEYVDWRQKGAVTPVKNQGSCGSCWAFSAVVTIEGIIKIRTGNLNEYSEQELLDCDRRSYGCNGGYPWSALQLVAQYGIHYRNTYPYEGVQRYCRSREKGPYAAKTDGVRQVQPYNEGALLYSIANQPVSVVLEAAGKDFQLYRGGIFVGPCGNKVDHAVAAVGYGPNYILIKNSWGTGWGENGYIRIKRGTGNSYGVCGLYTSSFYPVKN
# [5] = target: N-terminal Xaa-Pro-Lys N-methyltransferase 1 (Homo sapiens) (UniProt Q9BV86); test: Confirmatory qHTS for Inhibitors of N-terminal methyltransferase 1 (NTMT1): MTaseGlo Assay (AID 1645874); also: nearly all actives have a fitted effect of over 65% in size; also: potency is read from the fitted curve at half-maximal effect
# N-terminal Xaa-Pro-Lys N-methyltransferase 1 (Homo sapiens), sequence (Q9BV86 whole entry, looked up): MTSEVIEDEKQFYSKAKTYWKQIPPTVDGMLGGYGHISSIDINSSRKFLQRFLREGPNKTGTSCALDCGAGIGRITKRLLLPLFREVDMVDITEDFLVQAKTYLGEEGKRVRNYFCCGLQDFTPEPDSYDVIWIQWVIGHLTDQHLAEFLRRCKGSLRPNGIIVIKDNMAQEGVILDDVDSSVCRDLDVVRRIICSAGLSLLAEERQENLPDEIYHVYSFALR
# Procedure, shortened: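 Room-temperature NTMT1 reaction, 30 min, with 100 uM SAM and 1 uM SPKRIA substrate; enzyme 125 nM. Read-out: MTase-Glo luminescence, normalized to no-enzyme and DMSO controls.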
# [6] = target: Rap guanine nucleotide exchange factor 3 (Homo sapiens) (UniProt O95398); test: Confirmatory qHTS for agonist of cAMP-regulated guanine nucleotide exchange factor 3 (EPAC1) (AID 1645881);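 also: EPAC1 catalysed release of BODIPY-GDP from Rap1B seen as fluorescence loss; nearly all actives have a fitted effect of over 75% in size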
# Rap guanine nucleotide exchange factor 3 (Homo sapiens), sequence (O95398 whole entry, looked up): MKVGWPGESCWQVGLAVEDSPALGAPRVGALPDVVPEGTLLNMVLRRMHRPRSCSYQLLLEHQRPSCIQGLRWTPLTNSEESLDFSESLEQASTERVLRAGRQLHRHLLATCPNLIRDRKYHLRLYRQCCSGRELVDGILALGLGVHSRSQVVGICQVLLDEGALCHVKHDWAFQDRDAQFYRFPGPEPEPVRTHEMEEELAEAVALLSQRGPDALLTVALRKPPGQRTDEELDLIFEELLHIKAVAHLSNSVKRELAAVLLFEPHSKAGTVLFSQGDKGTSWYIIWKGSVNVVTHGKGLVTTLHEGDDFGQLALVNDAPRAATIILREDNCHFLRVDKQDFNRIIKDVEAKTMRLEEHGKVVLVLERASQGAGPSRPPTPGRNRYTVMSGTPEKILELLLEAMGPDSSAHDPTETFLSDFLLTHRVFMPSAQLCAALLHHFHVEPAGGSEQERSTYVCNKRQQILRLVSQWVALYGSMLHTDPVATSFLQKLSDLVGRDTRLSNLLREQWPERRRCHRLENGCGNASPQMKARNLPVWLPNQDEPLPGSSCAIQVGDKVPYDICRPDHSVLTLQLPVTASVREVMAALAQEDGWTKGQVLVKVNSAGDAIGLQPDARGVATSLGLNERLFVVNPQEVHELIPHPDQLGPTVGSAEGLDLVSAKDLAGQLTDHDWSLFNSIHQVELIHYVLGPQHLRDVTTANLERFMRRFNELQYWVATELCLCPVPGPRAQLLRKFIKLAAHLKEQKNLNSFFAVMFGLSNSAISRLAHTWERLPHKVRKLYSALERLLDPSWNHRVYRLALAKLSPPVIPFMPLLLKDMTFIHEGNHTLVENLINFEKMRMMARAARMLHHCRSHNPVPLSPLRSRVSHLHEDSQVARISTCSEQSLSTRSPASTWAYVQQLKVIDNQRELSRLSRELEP
# [7] = target: Rap guanine nucleotide exchange factor 4 (Homo sapiens) (UniProt Q8WZA2); test: Confirmatory qHTS for agonist of cAMP-regulated guanine nucleotide exchange factor 4 (EPAC2) (AID 1645884);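 also: nucleotide exchange releases bodipy-GDP from Rap1 and this lowers its fluorescence; nearly all actives have a fitted effect of over 65% in size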
# Rap guanine nucleotide exchange factor 4 (Homo sapiens), sequence (Q8WZA2 whole entry, looked up): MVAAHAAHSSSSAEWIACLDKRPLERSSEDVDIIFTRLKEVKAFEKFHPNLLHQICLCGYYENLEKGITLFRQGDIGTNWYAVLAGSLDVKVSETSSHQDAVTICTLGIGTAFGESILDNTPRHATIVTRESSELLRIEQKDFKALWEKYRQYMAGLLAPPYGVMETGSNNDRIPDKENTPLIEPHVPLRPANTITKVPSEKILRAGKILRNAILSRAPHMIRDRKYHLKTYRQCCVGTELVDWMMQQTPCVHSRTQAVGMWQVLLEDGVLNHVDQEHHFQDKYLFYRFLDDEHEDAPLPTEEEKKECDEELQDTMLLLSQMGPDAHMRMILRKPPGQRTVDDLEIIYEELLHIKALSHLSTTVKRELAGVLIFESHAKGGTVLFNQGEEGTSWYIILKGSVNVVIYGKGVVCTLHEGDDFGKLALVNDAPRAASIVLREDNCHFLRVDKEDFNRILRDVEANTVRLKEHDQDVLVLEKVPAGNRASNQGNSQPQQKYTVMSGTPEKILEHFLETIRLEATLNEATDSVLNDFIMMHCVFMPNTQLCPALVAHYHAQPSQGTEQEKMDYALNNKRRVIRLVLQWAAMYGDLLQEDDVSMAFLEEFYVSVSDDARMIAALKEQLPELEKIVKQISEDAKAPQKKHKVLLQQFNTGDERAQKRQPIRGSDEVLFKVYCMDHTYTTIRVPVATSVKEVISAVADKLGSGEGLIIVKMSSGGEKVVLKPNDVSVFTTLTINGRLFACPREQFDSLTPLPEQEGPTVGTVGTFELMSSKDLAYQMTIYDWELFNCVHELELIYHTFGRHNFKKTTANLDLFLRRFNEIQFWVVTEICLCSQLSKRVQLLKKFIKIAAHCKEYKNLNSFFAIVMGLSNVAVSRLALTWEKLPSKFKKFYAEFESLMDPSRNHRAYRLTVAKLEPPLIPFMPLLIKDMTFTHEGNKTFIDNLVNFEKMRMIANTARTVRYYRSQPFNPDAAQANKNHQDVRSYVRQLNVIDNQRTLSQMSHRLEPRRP
smiles,measurement,setting,value
O=C(Nc1cccnc1)N1CCC(Cc2cccc(Oc3ccc(C(F)(F)F)cn3)c2)CC1,Potency,[1],4.25 µM (active)
same,Potency,[2],10.7 µM (active)
same,Potency,[3],6.49 µM (active) and 7.42 µM (active)
same,Potency,[4],5.25 µM (active)
C/C(=C\C(=O)Nc1ccccc1C(=O)O)c1ccc2ccccc2c1,Potency,[1],inactive
same,Potency,[3],20.9 µM (active)
Cc1ccccc1C(OCCN(C)C)c1ccccc1 (stereo not drawn),Potency,[2],inactive
same,Potency,Papain (Carica papaya),inactive
same,Potency,[3],inactive
same,Potency,[4],inactive
COc1ccccc1-c1cccc(-c2c(O)c3cc(C#N)c(Cl)cc3[nH]c2=O)c1,Potency,[2],35.5 µM (active)
same,Potency,[3],inactive
Oc1ccc(C2CNCCc3c2cc(O)c(O)c3Cl)cc1 (stereo not drawn),Potency,[2],inactive
same,Potency,Papain (Carica papaya),inactive
same,Potency,[3],inactive
same,Potency,[4],inactive
CCOc1ccn(-c2ccc(F)cc2)c(=O)c1C(=O)Nc1ccc(Oc2ccnc(N)c2Cl)c(F)c1,Potency,[1],inactive
same,Potency,[2],inactive
same,Potency,[3],7.28 µM (active) and 11.8 µM (active)
same,Potency,[4],8.17 µM (active) and 7.42 µM (active)
CCc1ccc(CCOc2ccc(CC3SC(=O)NC3=O)cc2)nc1 (stereo not drawn),Potency,[1],inactive
same,Potency,[3],inactive
OCCn1cc(-c2cnc3nnn(Cc4ccc5ncccc5c4)c3n2)cn1,Potency,[1],inactive
same,Potency,[5],inactive
same,Potency,[3],inactive
same,Potency,[4],inactive
CCN(CC)CCCC(C)Nc1nc(C)cc(Nc2ccc3nc(C)cc(N)c3c2)n1 (stereo not drawn),Potency,[2],inactive
C1COC(NC(C2CC2)C2CC2)=N1,Potency,[2],inactive
same,Potency,Papain (Carica papaya),inactive
same,Potency,[3],inactive
same,Potency,[4],inactive
Cc1c(C)c2c(c(C)c1O)CCC(C)(COc1ccc(CC3SC(=O)NC3=O)cc1)O2 (stereo not drawn),Potency,[2],6.92 µM (active)
COc1ccc2nc(S(=O)Cc3ncc(C)c(OC)c3C)[nH]c2c1 (stereo not drawn),Potency,[1],inactive
same,Potency,[3],inactive
C#Cc1cccc(Nc2ncnc3cc(OCCOC)c(OCCOC)cc23)c1,Potency,[1],inactive
same,Potency,[2],inactive
same,Potency,[3],8.41 µM (active)
same,Potency,[4],9.44 µM (active)
COc1cccc2cc(-c3nc(C4CCC(C(=O)O)CC4)n4ncnc(N)c34)[nH]c12 (stereo not drawn),Potency,[1],inactive
same,Potency,[2],inactive
same,Potency,[3],5.9 µM (active) and 731 nM (active)
Cc1ccc(NC(=O)c2cccc(C(C)(C)C#N)c2)cc1Nc1ccc2ncn(C)c(=O)c2c1,Potency,[1],12 µM (active)
same,Potency,[2],8.49 µM (active)
same,Potency,[3],10.5 µM (active)
COc1cc(Oc2ccnc3cc(OC)c(OC)cc23)ccc1NC(=O)NC(C)c1nccs1 (stereo not drawn),Potency,[1],inactive
same,Potency,[2],0.601 µM (active)
same,Potency,[3],inactive and 13.2 µM (active)
same,Potency,[4],inactive and 8.33 µM (active)
Cc1[nH]c(=O)c(C#N)cc1-c1ccc2nccn2c1,Potency,[1],inactive
same,Potency,[2],inactive
same,Potency,[3],inactive
C[C@@H]1CN(Cc2ccc(F)cc2)[C@@H](C)CN1C(=O)c1cc2c(C(=O)C(=O)N(C)C)cn(C)c2cc1Cl,Potency,[2],7.56 µM (active)
NS(=O)(=O)c1cc2c(cc1Cl)NC=NS2(=O)=O,Potency,Papain (Carica papaya),inactive
same,Potency,[3],inactive
same,Potency,[4],inactive
Nc1ncnc2nc(-c3ccc(N4CCOCC4)nc3)cc(-c3cccc(Br)c3)c12,Potency,[5],0.515 µM (active)
same,Potency,[4],20.9 µM (active)
CC(C)C[C@H](NC(=O)[C@@H](O)[C@H](N)Cc1ccccc1)C(=O)O,Potency,Papain (Carica papaya),inactive
same,Potency,[3],inactive
same,Potency,[4],inactive
c1ccc(-c2nn3c(c2-c2ccnc4cc(OCCN5CCOCC5)ccc24)CCC3)nc1,Potency,[3],16.6 µM (active)
CC(C)(N)C(=O)N[C@H](COCc1ccccc1)C(=O)N1CCC2(CC1)CN(S(C)(=O)=O)c1ccccc12,Potency,[2],inactive
same,Potency,[3],16.3 µM (active) and 26.3 µM (active)
same,Potency,[4],14.5 µM (active) and 14.8 µM (active)
O=C(O)CCc1ccc(NCc2cccc(Oc3ccccc3)c2)cc1,Potency,Papain (Carica papaya),inactive
same,Potency,[3],inactive
same,Potency,[4],inactive
Cc1cc2c(F)c(Oc3ncnn4cc(OC[C@@H](C)O)c(C)c34)ccc2[nH]1,Potency,[3],2.63 µM (active)
NCCCC(N)(C(=O)O)C(F)F (stereo not drawn),Potency,Papain (Carica papaya),inactive
same,Potency,[3],inactive
CCCc1nc2c(C)cc(-c3nc4ccccc4n3C)cc2n1Cc1ccc(-c2ccccc2C(=O)O)cc1,Potency,[2],8.71 µM (active)
same,Potency,[3],inactive
OCCC#Cc1nc(-c2ccc(F)cc2)c(-c2ccncc2)n1CCCc1ccccc1,Potency,[3],16.4 µM (active) and 11.8 µM (active)
same,Potency,[4],18.4 µM (active) and 9.34 µM (active)
CN(C)c1ccc(Nc2nc(N)n(C(=O)c3c(F)cccc3F)n2)cc1,Potency,[3],1.48 µM (active)
C[C@H](NC(=O)Cc1cc(F)cc(F)c1)C(=O)N[C@@H]1C(=O)N(C)c2ccccc2-c2ccccc21,Potency,[3],inactive
Cc1cccc(-c2[nH]c(C(C)(C)C)nc2-c2ccc3nccnc3c2)n1,Potency,Papain (Carica papaya),inactive
same,Potency,[3],13.2 µM (active) and 5.8 µM (active)
same,Potency,[4],11.8 µM (active) and 6.51 µM (active)
CN1CCN(CCCN2c3ccccc3Sc3ccc(C(F)(F)F)cc32)CC1,Potency,Papain (Carica papaya),inactive
same,Potency,[3],18.8 µM (active) and 16.6 µM (active)
same,Potency,[4],23.7 µM (active) and 16.6 µM (active)
same,outcome,[6],inactive
same,outcome,[7],inactive
Cc1cc([C@@H](C)Nc2ccccc2C(=O)O)c2nc(N3CCOCC3)cc(=O)n2c1,Potency,[3],2.24 µM (active) and 1.86 µM (active)
O=C(Nc1ccc(F)c(C(F)(F)F)c1)Nc1nnc(-c2ccncc2)s1,Potency,[3],inactive
CNC(=O)c1ccc(N2C(=S)N(c3ccc(C#N)c(C(F)(F)F)c3)C(=O)C2(C)C)cc1F,Potency,[3],inactive
O=C1CCCC2=C1C(c1[nH]ncc1Cl)N=C(Nc1nc3ccccc3o1)N2 (stereo not drawn),Potency,[3],inactive
O=C(O)COCCN1CCN(C(c2ccccc2)c2ccc(Cl)cc2)CC1 (stereo not drawn),Potency,Papain (Carica papaya),inactive
O=C(C1CC1)N1CC[C@@H](Cn2c(-c3ccc(-c4ccc5occc5c4)cc3)nc3cnccc32)C1,Potency,[3],18.6 µM (active)
O=C(Nc1nc2ccccc2n1CCN1CCOCC1)c1cccc([N+](=O)[O-])c1,Potency,Papain (Carica papaya),inactive
same,Potency,[3],inactive
same,Potency,[4],inactive
